Test results as given in PubChem BioAssay (EPA / NIEHS).
Active and inactive are the calls of the source. Rule for the calls: active = hit-call score of the fitted dose curve at least 0.9, where 1 is the maximum; inactive = score below 0.9.

Assay: CEETOX_H295R_PROG: CeeTox H295R High-throughput Steroidogenesis Assay for Progesterone (PROG) (AID 2283442);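 for AC50: human H295R adrenal cells primed with 10 µM forskolin before dosing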
Settings: actives raise or lower the signal
Protocol: CEETOX_H295R is a cell-based, multiplexed-readout assay that uses H295R, a human adrenal gland cell line, with measurements taken at 48 hours after chemical dosing in a 96-well plate.CEETOX_H295R_PROG is one of 23 assay component(s) measured or calculated from the CEETOX_H295R assay. It is designed to make measurements of hormone induction, a form of inducible reporter, as detected with absorbance signals by HPLC-MS-MS technology.Data from the assay component CEETOX_H295R_PROG was analyzed into 1 assay endpoint. This assay endpoint, CEETOX_H295R_PROG, was analyzed with bidirectional fitting relative to DMSO as the negative control and baseline of activity. Using a type of inducible reporter, gain or loss-of-signal activity using HPLC-MS-MS was used to understand synthesis of Progesterone in H295R cell line at 48hr of chemical exposure. To generalize the intended target to other relatable targets, this assay endpoint is annotated to the steroid hormone intended target family, where the subfamily is progestagens.
Cell culture and media preparation procedures were conducted in accordance with OECD Test No. 456 guidelines, with minor modifications. H295R cells (ATCC CRL-2128) were expanded for 5 passages and frozen in batches in liquid nitrogen. Prior to the steroidogenesis assay, H295R cells were thawed and passed at least 4 times. The maximum passage was 10. Cells were maintained in a 1:1 mixture of DMEM/F12 supplemented with 5ml/L ITS+ Premix (BD Bioscience) and 12.5 ml/L Nu-Serum (BD Bioscience). After seeding cells into 96-well plates at 50-60% confluency, cells were allowed to adhere overnight. Prior to chemical testing, culture medium was replaced with 175 uL medium containing 10 uM forskolin to stimulate steroidogenesis for 48 hours. Following prestimulation, forskolin medium was replaced with medium containing test chemical solubilized in DMSO (ensuring a final concentration of 0.1% DMSO). Test chemicals were incubated for 48 hours, then the medium was removed and split into 2 vials containing approximately 75uL each, and stored at -80 C prior to hormone analysis. For steroid quantification, media samples were shipped to OpAns, LLC (Durham, NC) on dry ice, and samples were thawed to room temperature prior to liquid-liquid extraction. Steroid hormones were extracted from media samples using methyl tertbutyl ether (MTBE). An extra derivatization with dansyl chloride was included for estrogen (estrone and estradiol) detection only. Steroid hormones were separated by HPLC, eluted using a reverse phase C18 gradient with electrospray positive ionization, followed by quantification by tandem mass spectrometry (MS/MS). Data were acquired on a MassHunter Workstation Acquisition version B03.01 (Agilent Technologies, Inc.) and processed using MassHunter Quantitative Analysis for QQQ. Accuracy was determined for each hormone analyte from 3 standards to determine upper and lower limits of quantification (ULOQ and LLOQ, respectively) using a 7-point standard curve. Precision and accuracy of the extraction and quantification methods were calculated as the percent relative standard deviation (%RSD) of the spiked standards and percent spiked standard recovered, respectively. The goal was to achieve 100% accuracy (i.e., recover all spiked-in standard at quantification with minimal loss during run time) and good precision (i.e., have %RSD <15% to ensure reproducibility). Test medium was removed following chemical exposure, and cell viability was evaluated in the same wells by MTT. MTT procedures were as follows: after removal of test medium, 500 uL of 0.5 mg/ml of 3-[4,5-dimethylthiazol-2-y]2,5-diphenyltetrazoliumbromide solution was added to the cells. Following a 4-hour incubation at 37 C and 5% CO2 to allow formazan-crystal formation, the MTT solution was removed and blue formazan salt crystals were solubilized using 500uL anhydrous isopropanol with shaking for 20 minutes. Absorbance was read at 570 and 650nm using a Packard Fusion microplate reader. […]

| SMILES | outcome | AC50 |
| --- | --- | --- |
| CCOC(=O)C(C)Oc1ccc(Oc2cnc3cc(Cl)ccc3n2)cc1 (stereo not given) | inactive | – |
| CCNc1nc(N)nc(Cl)n1 | inactive | – |
| CC(=O)[C@H]1CC[C@H]2[C@@H]3CCC4=CC(=O)CC[C@]4(C)[C@H]3CC[C@]12C | – | 5 µM (active) |
| S=C(S)NCCNC(=S)S.[Mn+2].[S-]C([S-])=NCCN=C([S-])[S-].[Zn+2] | inactive | – |
| CSC(=O)c1cccc2nnsc12 | inactive | – |
| C#C[C@]1(O)CC[C@H]2[C@@H]3CCC4=CC(=O)CC[C@@H]4[C@H]3CC[C@@]21CC | inactive | – |
| CCOC(=O)c1ccc(O)cc1 | – | 36.5 µM (active) |
| CN(C)C(=O)Nc1ccc(Cl)c(Cl)c1 | inactive | – |
| CC(=O)S[C@@H]1CC2=CC(=O)CC[C@]2(C)[C@H]2CC[C@@]3(C)[C@@H](CC[C@@]34CCC(=O)O4)[C@H]12 | inactive | – |
| Oc1ccc(C(c2ccc(O)cc2)C(Cl)(Cl)Cl)cc1 | – | 0.848 µM (active) |
| c1ccc(Nc2ccccc2)cc1 | inactive | – |
| S=C([S-])NCCNC(=S)[S-].[Mn+2] | inactive | – |
| CCN(Cc1c(F)cccc1Cl)c1c([N+](=O)[O-])cc(C(F)(F)F)cc1[N+](=O)[O-] | inactive | – |
| C#CCOC(=O)[C@@H](C)Oc1ccc(Oc2ncc(Cl)cc2F)cc1 | – | 9.01 µM (active) |
| CC(C)(c1ccc(O)cc1)c1ccc(O)cc1 | inactive | – |
| CCCCC(CC)CN1C(=O)C2C3C=CC(C3)C2C1=O (stereo not given) | inactive | – |
| c1ccc2[nH]c(-c3cscn3)nc2c1 | – | 59 µM (active) |
| CCCN(CCC)C(=O)SCC | inactive | – |
| O=C(Nc1ccc([N+](=O)[O-])cc1Cl)c1cc(Cl)ccc1O | inactive | – |
| CCCCCOC(=O)COc1cc(N2C(=O)C3=C(CCCC3)C2=O)c(F)cc1Cl | inactive | – |
| CC(C)(C)[C@@H](O)[C@@H](Cc1ccc(Cl)cc1)n1cncn1 | inactive | – |
| CCCCOC(=O)[C@@H](C)Oc1ccc(Oc2ccc(C(F)(F)F)cn2)cc1 | inactive | – |
| CC1(C)C(C=C(Cl)Cl)C1C(=O)OCc1cccc(Oc2ccccc2)c1 (stereo not given) | – | 11.5 µM (active) |
| C=CCOC(Cn1ccnc1)c1ccc(Cl)cc1Cl (stereo not given) | – | 0.296 µM (active) |
| CCCCOCCOCCOCc1cc2c(cc1CCC)OCO2 | inactive | – |
